The values that follow come from PubChem BioAssay (NCATS).

Structures are written as SMILES. “And” between values parts separate entries of the source, which are not always exact repeats. Identical values can stand only once. Unmarked numbers belong to inactive results. Inconclusive results are not listed. The source made the active and inactive calls. Unless noted, the call rests on the fitted dose curve; in most records, active means well fitted curve in either direction with a large enough effect (not every such curve was filed as active); inconclusive means small, poorly fitted or top-dose-only effect, or another doubt; inactive means flat fitted curve, though single readings scatter.

A short description of test [1]: AP1 Signaling Pathway (AID 357). Further: on the % scale 0 is the no-effect control and ±100 the full control effect. The settings on record: ME-180 AP-1-bla reporter, EGF-induced, beta-lactamase ratio, 5 h; at 17.2 µM (top of the series) unless noted. An outline of the steps: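 AP-1-bla ME-180 cells with beta-lactamase reporter under AP-1 response element, stimulated with EC50 EGF; compounds titrated, 5 hours at 37 degrees Celsius. CCF4 read at 460/530 nm ratio; positive and negative modulators judged by AC50.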

Test [2] is described as follows: Stat Signaling Pathway (AID 446).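 Further: ME-180 cervical cancer cells given 40 pM IL-6 alongside compound; SIE-controlled beta-lactamase reporter measured as 460/530 nm FRET emission ratio; on the % scale 0 is the no-effect control and ±100 the full control effect.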 The settings on record: ME-180 (cervical carcinoma) SIE beta-lactamase reporter, IL-6 stimulated, 5 h; at 17.2 µM (top of the series) unless noted. Put shortly: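 FRET read-out (405 nm excitation, 460/530 nm emission) of a beta-lactamase reporter under a STAT-inducible element in ME-180 cervical carcinoma cells. Cells with compound receive 40 pM IL-6 for 5 h. Values are normalised to AC90 stimulation and AC90 JAK-inhibitor controls.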

Test [3] concerns the target Glucocorticoid receptor (Homo sapiens) (UniProt P04150). As to the kind of experiment: GR-GFP Redistribution (AID 450;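 active means compounds whose dose series gives a full or clear partial fitted curve of increased nuclear translocation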; further: potency means the concentration at half of the fitted maximal effect). The settings on record: U2OS GR-GFP nuclear translocation, laser cytometry, 2 h.
The target is the same in test [4]. As to the kind of experiment: GR-EFC Redistribution (AID 451; calls by dose curve; further: potency means the concentration at half of the fitted maximal effect). The settings on record: CHO-K1 GR-EFC translocation, beta-gal luminescence, 2 h. An outline of the steps: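 Translocation of GR-ED fusion to nuclear EA restores b-gal, read by luminescence after 1 h room-temperature detection. Engineered CHO-K1 biosensor cells, 1,000/well, exposed 2 h at 37 C to titrations up to 46 uM final.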

The nature of test [5]: NFAT Signaling Pathway (AID 444).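 Further: carbachol stimulus at about its EC50 of 1 µM final; on the % scale 0 is the no-effect control and ±100 the full control effect.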 Conditions: Jurkat NFAT-bla M1, carbachol, beta-lactamase ratio, 5 h; at 17.2 µM (top of the series) unless noted. Put shortly: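 Read-out: CCF4 FRET ratio (460 nm/530 nm) after 1 h RT dye loading, used for %activity and AC50 from titration series. Cells: Jurkat NFAT-β-lactamase/M1 line, treated with compound plus 1 uM carbachol for 5 h, 37 °C.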

The target in test [6] is Mitogen-activated protein kinase 10 (Mus musculus) (UniProt Q61831). As to the kind of experiment: JNK3 AlphaScreen Assay (AID 530).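 Further: kinase came from lysate of stimulated human HepG2 cells; signal reports phosphorylation of biotinylated GST-cJun 1-79 at Ser73 with 10 µM ATP; on the % scale 0 is the no-effect control and ±100 the full control effect.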 Put shortly: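 Kinase buffer: 20 mM Tris-HCl pH 7.6, 10 mM MgCl2, 1 mM DTT, 0.1 mM Na3VO4, 0.01% Tween-20; ATP 10 uM. Substrate biotin-GST-cJun(1-79), enzyme from activated HepG2 lysates. Detection by Ser73 phospho-antibody AlphaScreen.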
(Bead proximity is the source of the signal in Alpha formats.)

The target in test [7] is 3',5'-cyclic-AMP phosphodiesterase 4B (Homo sapiens) (UniProt Q07343). As to the kind of experiment: qHTS Assay for Inhibitors of PDE-IV (AID 607; active means well fitted activation curve with a large enough effect in the main read-out, with a control signal flat, not every such curve was filed as active; further: % of control where 0% means no effect). An outline of the steps: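 Cell-based read-out of cAMP via a modified cyclic nucleotide-gated channel and membrane potential dye (535/590 nm) in HEK293 cells expressing PDE4 endogenously. Compounds tested up to 22.9 uM final; 100 uM RO 20-1724 reference.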

The nature of test [8]: Cell Viability - Jurkat (AID 426;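 active means dose-dependent loss of cell ATP signal giving a full or clear fitted curve, ranked by lower potency value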;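 further: potency means the concentration at half of the fitted maximal effect; cells exposed to compound for 40 hours at 37 °C before ATP read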). Conditions: qHTS. Put shortly: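 Luminescent ATP read-out (CellTiter-Glo, 20 min at room temperature) after 40 hr compound exposure at 37 °C of Jurkat E6-1 cells, 5000/well. Decreased ATP taken as cytotoxicity; AC50 from standard Hill equation.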
A short description of test [9]: Cell Viability - Hek293 (AID 427;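 active means compounds whose dose-response curve shows a full or clear partial loss of cell viability, called from curve shape rather than a numeric limit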;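 further: potency means the concentration at half of the fitted maximal effect; cells exposed to compound for 40 hours at 37 °C before reading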). Conditions: qHTS. Put shortly:
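Luminescent ATP content (CellTiter-Glo, 20 min at room temperature) was measured after a 40 hr, 37 °C compound exposure of HEK293 cells. AC50 values came from Hill-equation fits of qHTS concentration-response data normalized to DMSO and 100 uM tamoxifen.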
A general note: qHTS replaces the single test concentration by a dilution series.

Test [10] is described as follows: Cell Viability - SK-N-SH (AID 435; calls by dose curve; further: potency means the concentration at half of the fitted maximal effect). The settings on record: SK-N-SH neuroblastoma cell viability qHTS. An outline of the steps:
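Cells seeded at 1500 per well and incubated 5 hr at 37 °C. Compound added, then 40 hr at 37 °C. CellTiter-Glo added, 20 min at room temperature, luminescence read.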

The nature of test [11]: Cell Viability - N2a (AID 540; active means well fitted curve in the direction sought with a large enough effect; an effect the other way counts as inactive or inconclusive; further: potency means the concentration at half of the fitted maximal effect; nearly all actives have a fitted effect of over 45% in size). The settings on record: N2a mouse neuroblastoma cell viability; activity change, negative = cytotoxicity: at 92.2 µM (top of the series). An outline of the steps: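 N2a mouse neuroblastoma, 1500 cells/well, 5 hr settle; compound 40 hr, 37 °C; CellTiter-Glo 20 min RT; luminescence; Hill-fit AC50.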
Test [12] can be described thus: Cell Viability - NIH 3T3 (AID 541; active means well fitted curve in the direction sought with a large enough effect; an effect the other way counts as inactive or inconclusive;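 further: potency means the concentration at half of the fitted maximal effect; cells exposed to compound for 40 hours; nearly all actives have a fitted effect of over 25% in size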). Conditions: NIH 3T3 cell viability, qHTS; activity change, negative = cytotoxicity: at 92.2 µM (top of the series). Put shortly: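 qHTS format; 40 hr compound exposure, 37 °C; CellTiter-Glo luminescence (cellular ATP) read-out after 20 min at RT. Decrease in ATP = cytotoxicity; AC50 from standard Hill fit.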
The nature of test [13]: Cell Viability - HUV-EC-C (AID 542; active means well fitted curve in the direction sought with a large enough effect; an effect the other way counts as inactive or inconclusive;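 further: potency means the concentration at half of the fitted maximal effect; cells exposed to compound for 40 hours; nearly all actives have a fitted effect of over 35% in size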). Put shortly:
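Luminescent ATP read-out (CellTiter-Glo, 20 min room temperature) after 40 hr compound treatment of HUV-EC-C cells at 37 °C. Concentration-response data fitted with the standard Hill equation to give AC50; tamoxifen and doxorubicin served as positive controls.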

Test [14] is described as follows: Cell Viability - H-4-II-E (AID 543; active means well fitted curve in the direction sought with a large enough effect; an effect the other way counts as inactive or inconclusive;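 further: potency means the concentration at half of the fitted maximal effect; cells exposed to compound for 40 hours; nearly all actives have a fitted effect of over 35% in size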). Put shortly: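 qHTS, rat hepatoma H-4-II-E, 1500 cells/well; 40 hr compound exposure, 37 °C; CellTiter-Glo ATP luminescence after 20 min RT; AC50 by standard Hill fit.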
Test [15] is described as follows: Cell Viability - Renal Proximal Tubule (AID 545; active means well fitted curve in the direction sought with a large enough effect; an effect the other way counts as inactive or inconclusive;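 further: potency means the concentration at half of the fitted maximal effect; cells exposed to compound for 40 hours; nearly all actives have a fitted effect of over 40% in size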). An outline of the steps:
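Cytotoxicity is scored as a concentration-dependent drop in cellular ATP in primary rat renal proximal tubule cells exposed for 40 hr. AC50 derives from Hill modelling.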

A short description of test [16]: Cellular Toxicity (caspase-3) HepG2 (AID 654; active means well fitted curve in the direction sought with a large enough effect; an effect the other way counts as inactive or inconclusive;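 further: cells exposed to compound for 16 hours before reading; 0% = DMSO alone and 100% = caspase signal from 100 µM tamoxifen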). Put shortly: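 Luminescent Caspase-Glo 3/7 readout after 16 hr compound exposure of human hepatocellular carcinoma HepG2 cells at 37 °C; qHTS concentration-response, normalized DMSO = 0%, 100 uM tamoxifen = 100%; AC50 by standard Hill equation.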
The nature of test [17]: Cellular Toxicity (caspase-3) Jurkat (AID 655; active means well fitted curve in the direction sought with a large enough effect; an effect the other way counts as inactive or inconclusive;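 further: cells exposed to compound for 16 h at 37 °C before reading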). Put shortly: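 Caspase 3/7 activation is scored as increased luminescence in Jurkat cells cultured with compound for 16 hours in complete medium. AC50 values come from Hill fits of qHTS concentration-response data normalized to DMSO and 100 uM tamoxifen controls.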

Chain of 3',5'-cyclic-AMP phosphodiesterase 4B (Homo sapiens) (Q07343 whole entry, looked up): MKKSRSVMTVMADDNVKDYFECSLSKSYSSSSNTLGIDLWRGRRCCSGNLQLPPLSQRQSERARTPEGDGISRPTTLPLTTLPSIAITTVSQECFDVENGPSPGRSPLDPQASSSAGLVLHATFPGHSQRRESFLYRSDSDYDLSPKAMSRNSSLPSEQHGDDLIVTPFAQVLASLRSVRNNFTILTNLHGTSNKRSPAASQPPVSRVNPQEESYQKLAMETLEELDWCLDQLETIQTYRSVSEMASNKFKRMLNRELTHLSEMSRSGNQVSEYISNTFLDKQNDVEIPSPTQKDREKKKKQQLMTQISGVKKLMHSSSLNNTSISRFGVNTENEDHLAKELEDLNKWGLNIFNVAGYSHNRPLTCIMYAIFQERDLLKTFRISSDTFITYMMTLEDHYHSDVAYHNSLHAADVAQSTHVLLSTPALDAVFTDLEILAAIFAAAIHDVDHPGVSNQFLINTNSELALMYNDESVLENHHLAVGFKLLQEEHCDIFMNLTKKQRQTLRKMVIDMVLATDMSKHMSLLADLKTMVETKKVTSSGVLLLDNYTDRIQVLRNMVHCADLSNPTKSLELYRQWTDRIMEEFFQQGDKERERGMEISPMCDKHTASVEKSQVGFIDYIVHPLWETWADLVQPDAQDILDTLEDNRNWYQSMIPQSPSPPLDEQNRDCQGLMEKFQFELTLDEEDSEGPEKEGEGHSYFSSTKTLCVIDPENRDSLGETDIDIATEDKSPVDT
Chain of Glucocorticoid receptor (Homo sapiens) (P04150 whole entry, looked up, the tested form may be a part): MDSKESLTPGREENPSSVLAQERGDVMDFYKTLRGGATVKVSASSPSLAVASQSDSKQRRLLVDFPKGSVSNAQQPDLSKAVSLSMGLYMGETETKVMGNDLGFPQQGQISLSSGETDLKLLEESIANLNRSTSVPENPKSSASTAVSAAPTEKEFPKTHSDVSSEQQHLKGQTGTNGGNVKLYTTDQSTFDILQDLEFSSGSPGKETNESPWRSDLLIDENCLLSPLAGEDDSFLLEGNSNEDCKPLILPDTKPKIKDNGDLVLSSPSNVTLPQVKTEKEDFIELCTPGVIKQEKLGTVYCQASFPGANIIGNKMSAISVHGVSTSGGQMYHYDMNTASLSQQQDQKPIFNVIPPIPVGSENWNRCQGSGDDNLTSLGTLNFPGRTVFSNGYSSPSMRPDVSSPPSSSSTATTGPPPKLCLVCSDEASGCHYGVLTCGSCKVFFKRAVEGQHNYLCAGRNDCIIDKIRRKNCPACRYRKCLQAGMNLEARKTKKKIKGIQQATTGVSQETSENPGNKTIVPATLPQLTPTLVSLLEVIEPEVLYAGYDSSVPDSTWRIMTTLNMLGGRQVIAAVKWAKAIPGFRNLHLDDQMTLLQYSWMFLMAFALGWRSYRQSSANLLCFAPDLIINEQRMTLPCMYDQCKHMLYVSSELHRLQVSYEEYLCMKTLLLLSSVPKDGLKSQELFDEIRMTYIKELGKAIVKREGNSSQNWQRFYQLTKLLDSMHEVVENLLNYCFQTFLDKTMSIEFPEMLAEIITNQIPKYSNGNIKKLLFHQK

For `NS(=O)(=O)c1cc2c(cc1Cl)NC(C(Cl)Cl)NS2(=O)=O` (stereo not drawn), the activity change, negative = inhibition in test [1] was 12.3%. Besides, in test [2], the activity, negative = inhibition is 2.72%.

On to `CC[C@H](NC(C)C)[C@H](O)c1ccc(O)c2[nH]c(=O)ccc12`, for which the Potency in [3] and in test [4] was more than 46 µM in each case.

With `O=S(=O)(c1cccc2cnccc12)N1CCCNCC1`, the activity change, negative = inhibition in [5] was -20.4%.

Take `O=C(O)c1cccnc1`: the activity change, negative = inhibition in test [5] is -4.12%. Besides, the activity, negative = inhibition in test [2] is 3.94%. Further, the Potency result in test [6] is “inactive”. For the same compound, in [7], the call was inactive.

For the compound `COc1ncnc(NS(=O)(=O)c2ccc(N)cc2)c1OC`, the activity change, negative = inhibition is -3.45% in test [1] and -25.1% in test [5]. In addition, the activity, negative = inhibition in [2] is -3.42%. In addition, the Potency entry in [6] is “inactive”. The compound was called inactive in test [7].

Turning to `CC1=CC(=O)c2ccccc2C1=O`, the activity change, negative = inhibition in [5] is -115% (active). For the same compound, the Potency in [3] and in [4] was more than 20.6 µM in each case. Also, the Potency result in test [6] is “inactive”. Besides, the call in test [7] was inactive.

Take `O=C(O)c1cn(C2CC2)c2cc(N3CCNCC3)c(F)cc2c1=O`: the activity change, negative = inhibition is 3.13% in test [1] and 6.31% in test [5]. Besides, the activity, negative = inhibition in [2] is 11.7%. The Potency result in [6] is “inactive”.

`CC(=O)Oc1ccccc1C(=O)Nc1ncc([N+](=O)[O-])s1`: the Potency in test [8] is 30.6 µM (active); in test [9] it was 32.6 µM (active); in test [10], 20.7 µM (active); in [11], 25.1 µM (active); in test [12], 31.6 µM (active); in [13] it was 31.6 µM (active). The figures for the Potency in [14] and in test [15] were 31.6 µM (active) and 25.1 µM (active), respectively. In addition, in [16], the Potency entry is “inactive”. Further, in test [17], the result was inactive.

With `Clc1ccccc1CN1CCc2sccc2C1`, the activity change, negative = inhibition in test [1] is -15.6% and -18.3%. In test [2], the activity, negative = inhibition is 1.54% and 0.607%. Besides, the Potency entry in [6] was “inactive”.

As for `Cc1ccc(S(=O)(=O)N[C@@H](Cc2ccccc2)C(=O)CCl)cc1`, in test [2], the activity, negative = inhibition is -65.8% [at 38 µM] (active). Besides, the Potency in test [3] and in [4] was more than 46 µM each time. For the same compound, the Potency result in [6] is “inactive”.

`CCn1cc(C(=O)O)c(=O)c2cc(F)c(N3CCNCC3)nc21`: the activity change, negative = inhibition in [1] is -5.75% and 5.53%; in [5] it was -11.9% and 9.94%. Further, in [2], the activity, negative = inhibition is 4.75% and 1.14%. Besides, the Potency entry in [6] was “inactive”. In addition, the result in test [7] was inactive.

`OCc1ccc(-c2nn(Cc3ccccc3)c3ccccc23)o1`: the activity change, negative = inhibition in test [1] is -16.4% [at 38 µM]; in [5] it was 4.66% [at 38 µM]. The activity, negative = inhibition in test [2] was -17.6% [at 38 µM]. Besides, the Potency in test [3] and in [4] was more than 46 µM in each case. For the same compound, the compound was called inactive in test [7].

In the case of `COc1cc([C@@H]2c3cc4c(cc3[C@H](O)[C@H]3COC(=O)[C@H]23)OCO4)cc(OC)c1OC`, the activity change, negative = inhibition in [1] was 20.7%. In test [2], the activity, negative = inhibition was 6.38%.
